# Assay outcomes: PubChem, The Scripps Research Institute Molecular Screening Center
# FBW7 act: activators of human E3 ligase FBW7; normalized activity (activation), % at 26.1 µM; AID 1259310; hit rate 0.13% among 650,000; AlphaScreen FBW7–phospho-cyclin E peptide binding, activator screen; Q969H0; in the data active means normalized activity above about 1.9%;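 further: purified mutant Fbw7 with reduced substrate affinity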
# GPR151 activ: human GPR151 activation. Q8TDV0. PathHunter beta-arrestin GPR151 cells, luminescence. activation, % at 11.2 µM. hit rate 1% among 650,000. AID 1508602; in the data active means activation above about 4.9%;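 further: 0% = median of compound wells and 100% = cells with positive control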
# TEAD-YAP inh: TEAD-YAP interaction inhibition. hit rate 1.4% among 640,000. inhibition, % at 9.12 µM. HEK-TIYL cells, TEAD-Gal4/YAP UAS-luciferase luminescence. AID 1259422; in the data active means inhibition above about 32%;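 further: 0% = median of test compound wells and 100% = reference inhibitor wells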
# MITF inh: human MITF inhibition, primary screen | hit rate 0.91% among 650,000 | inhibition, % at 2.6 µM | AlphaScreen MITF homodimerization, bead proximity signal | AID 1259374 | O75030; in the data active means inhibition above about 50%;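 further: 0% = vehicle wells with protein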
# Target sequence (O75030 whole entry, looked up): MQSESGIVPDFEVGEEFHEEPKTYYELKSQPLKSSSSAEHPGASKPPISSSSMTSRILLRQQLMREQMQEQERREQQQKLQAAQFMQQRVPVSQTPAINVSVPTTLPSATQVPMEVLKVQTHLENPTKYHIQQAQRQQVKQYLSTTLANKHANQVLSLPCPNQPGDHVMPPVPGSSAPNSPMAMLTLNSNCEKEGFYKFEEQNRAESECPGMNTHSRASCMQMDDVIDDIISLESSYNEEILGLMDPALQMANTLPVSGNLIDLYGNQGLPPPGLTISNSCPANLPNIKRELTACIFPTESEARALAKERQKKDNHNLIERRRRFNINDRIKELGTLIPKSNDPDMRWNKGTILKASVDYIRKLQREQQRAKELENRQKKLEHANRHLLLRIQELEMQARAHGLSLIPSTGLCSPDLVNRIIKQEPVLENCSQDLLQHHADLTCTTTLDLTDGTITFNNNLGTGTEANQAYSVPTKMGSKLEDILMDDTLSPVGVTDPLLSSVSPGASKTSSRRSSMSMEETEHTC
# MITF confirm: human MITF inhibition, confirmation; shares compounds with MITF inh; AlphaScreen MITF homodimerization, biotin/His-MITF beads; inhibition, % at 2.6 µM; hit rate 16% among 4,700; AID 1259372;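 active means inhibition above a cutoff derived from the DMSO control wells, cut at about 28% in these data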;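 further: 0% = MITF dimer wells with DMSO only; inhibitors lower the bead chemiluminescence by keeping MITF from dimerizing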
# AlphaScreen DR: optically interferes with AlphaScreen signal in dose response | shares compounds with MITF inh | AlphaScreen optical interference counterscreen, cell-free | IC50, µM | hit rate 6% among 480 | AID 1259373; call rule not given here
# AS interf ctr: optically interferes with AlphaScreen signal. shares compounds with MITF inh. inhibition, % at 2.6 µM. hit rate 7.6% among 4,700. LysRS AlphaScreen counterscreen, signal interference, triplicate;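 active means inhibition above a cutoff derived from the DMSO control wells, cut at about 30% in these data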
# GPR151 conf act: confirmation of human GPR151 activators. shares compounds with GPR151 activ. GPR151 PathHunter beta-arrestin cells, luminescence, 90 min; % of EA-reagent control over plate median. activation, % at 11.2 µM. 6,700 tested, under 10 active. AID 1508609;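 active means mean percent activation across replicates above the confirmation screen cutoff of 4.91%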
# GPR119 counter: GPR119 activation, counter-screen for GPR151 activators; shares compounds with GPR151 activ; GPR119 PathHunter beta-arrestin cells, luminescence, 90 min; 0 = compound-well median, 100 = enzyme-acceptor control; activation, % at 11.2 µM; hit rate 0.3% among 6,700; AID 1508611;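 active means mean percent activation in the counterscreen above 29.09%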;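 further: counterscreen on off-target GPR119 to flag nonselective hits from the GPR151 activator screen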
# * = called active by the depositor; x = not tested or not shown. The list is not random: actives were taken first. Their share in the collection is about 3.4%.
SMILES,FBW7 act,GPR151 activ,TEAD-YAP inh,MITF inh,MITF confirm,AS interf ctr,others
Cc1cccn2c(CNC(C)Cc3cccnc3)c(C(=O)N3CCCCC3)nc12 (stereo not drawn),0.2,-0.9,0.3,0.9,x,x,
CCC(C)N1CCN(Cc2ccc(OC)c(Br)c2)CC1 (stereo not drawn),-0.1,1.9,26.5,82.3*,24.1,13.8,
COc1ccc(CN2CC3CC(C2)c2cccc(=O)n2C3)c(OC)c1 (stereo not drawn),0.1,0.1,7.5,0.7,x,x,
CCC(CC)N1CCN(Cc2ccc(OC)c(OC)c2OC)CC1,0.2,-0.6,9.9,73.7*,1.4,3.8,
CCN1CCN(C(=O)COc2cccc(Br)c2)CC1,0.0,1.7,-8.3,-8.2,x,x,
CCOc1ccc(CN(CCc2ccc3c(c2)OCO3)Cc2ccccc2)cc1,0.2,1.8,-3.5,15.1,x,x,
O=C(COc1ccc(Br)cc1)N1CCN(CC2CC=CCC2)CC1 (stereo not drawn),0.7,9.7*,-1.3,16.4,x,x,GPR151 conf act=-0.3;GPR119 counter=-6.5
CC(C)N1CCN(Cc2ccco2)CC1,0.0,1.1,-2.0,61.6*,6.6,-2.9,
Clc1cccc(N2CCN(Cc3ccccc3)CC2)c1,0.0,1.4,12.8,2.1,x,x,
COc1cccc(CN2CCN(Cc3cccc(Br)c3)CC2)c1,0.2,-1.2,1.6,63.0*,12.5,16.2,
O=c1c(CN2CC=C(c3ccc(F)cc3)CC2)coc2ccccc12,-0.1,1.8,18.0,-6.9,x,x,
CC(C)CN=Cc1c(O)[nH]c(=O)[nH]c1=O,-0.2,0.7,3.7,2.9,x,x,
COc1cccc(CN2CCN(Cc3cccc(OC)c3)CC2)c1,0.0,0.1,-2.7,6.6,x,x,
Fc1ccc(CN2CCN(c3ccc(Cl)cc3)CC2)cc1,-0.1,1.6,0.4,8.7,x,x,
CCC(C)N1CCN(C(=O)COc2cccc(C)c2)CC1 (stereo not drawn),-0.2,1.7,-10.1,44.0,x,x,
CC1(C)CC2CC(C)(CN2CCC#N)C1 (stereo not drawn),-0.1,0.4,2.3,52.8*,-12.3,-9.1,
COc1cc(Br)c(CN2CCN(C)CC2)cc1OC,-0.1,-0.7,3.4,9.7,x,x,
COc1ccc(CN2CCN(Cc3cccc(Br)c3)CC2)cc1Br,0.0,1.9,-1.0,76.3*,12.2,0.7,
CCOC(=O)c1ccc(NC(=O)CCc2nc(C3=CCN(C)CC3)no2)cc1,3.4*,1.2,12.1,61.6*,69.3*,38.4*,
COc1ccc(CN2CCNCC2)cc1Br,-0.1,-0.6,18.6,10.1,x,x,
COc1cccc(CN2CCN(Cc3ccccc3)CC2)c1O,-0.1,-1.2,-8.6,-1.9,x,x,
Cc1cccc(CN2CCN(C(=O)COc3ccc(Br)cc3)CC2)c1,0.1,1.2,13.9,39.7,x,x,
Fc1ccc(CN2CCN(Cc3ccc(Cl)cc3)CC2)cc1,0.1,-0.3,9.8,68.4*,1.6,15.6,
Cc1ccccc1CN1CCN(Cc2ccc3c(c2)OCO3)CC1,-0.1,0.0,11.9,57.6*,2.1,3.8,
Cc1cccc(CC(=O)N2CCN(Cc3nc4ccccc4[nH]3)CC2)c1,-0.7,1.2,7.2,54.9*,9.1,19.0,
CCC(C)N1CCN(Cc2cccc(Br)c2)CC1 (stereo not drawn),-0.2,1.5,9.2,73.4*,8.3,14.7,
CN1CCN(Cc2ccc(N(C)C)cc2)CC1,-0.4,0.7,-5.9,-39.8,x,x,
CCN1CCN(Cc2ccc(NC(=O)CCc3nc(C4=CCN(C)CC4)no3)cc2)CC1,3.9*,0.4,4.5,58.6*,63.1*,41.5*,
COc1ccc2[nH]c(C)c(CCNCc3cccc(OC)c3OC)c2c1,0.1,0.7,12.6,51.9*,3.1,6.1,
CCOc1ccc(CN2CCN(C(C)CC)CC2)cc1 (stereo not drawn),-0.1,-0.3,2.4,66.2*,1.4,-1.2,
